# From PubChem BioAssay (EPA / NIEHS)
# Several values for one entry are separate records, joined by “and”; a condition that tells them apart may be missing. Equal values may be shown once. Some compounds were tested as several samples or in several runs, with calls that do not always agree. Activity calls are given as the source filed them. How the source made its calls: active means hit-call score of the fitted dose curve at least 0.9, where 1 is the maximum; inactive means score below 0.9.
# Read-out: Interferon-gamma inducible Protein 10 (IP10), CXCL10 (gene 3627)
# Assay: BSK_hDFCGF_IP10: BioMAP Diversity Plus: hDFCGF Assay for Interferon-gamma inducible Protein 10 (IP10) Biomarker Activity (AID 2283053)
# Conditions: primary human foreskin fibroblasts; actives raise or lower the signal
# Procedure: BSK_hDFCGF is a cell-based, multiplexed-readout assay that uses foreskin fibroblast, a human skin primary cell, with measurements taken at 24 hours after chemical dosing in a 96-well plate.BSK_hDFCGF_IP10 is an assay component measured in the BSK_hDFCGF assay. It measures IP-10 antibody related to regulation of gene expression using ELISA technology.Data from the assay component BSK_hDFCGF_IP10 was analyzed into 1 assay endpoint. This assay endpoint, BSK_hDFCGF_IP10, was analyzed with bidirectional fitting relative to DMSO as the negative control and baseline of activity. Using a type of binding reporter, gain or loss-of-signal activity can be used to understand changes in the signaling as they relate to the gene CXCL10. Furthermore, this assay endpoint can be referred to as a primary readout, because this assay has produced multiple assay endpoints where this one serves a signaling function. To generalize the intended target to other relatable targets, this assay endpoint is annotated to the cytokine intended target family, where the subfamily is chemotactic factor.
# The levels of cell surface (or secreted, indicated by the prefix "s") biomarker endpoints were measured by ELISA. Overt cytotoxicity to cells in confluent adherent cultures (all systems other than the BT system) was assessed by measuring total protein levels using sulforhodamine B (SRB) staining in parallel cultures at the time of biomarker measurements, indicated as SRB endpoints. For proliferation assays for adherent cell types, individual cell types are cultured at sub-confluence and relative cell numbers quantified by SRB staining at time points optimized for each system (48 h: 3C and CASM3C systems; 72 h: BT and HDF3CGF systems; 96 h: SAg system). SRB was performed by staining cells with 0.1% SRB after fixation with 10% TCA and reading wells at 560 nm.Viability and proliferation of PBMC (T cells) was quantified by Alamar Blue reduction for the SAg and BT systems. For PBMC viability (referred to as PBMC Cytotoxicity within the assay endpoint names), cells were plated (75,000/well in a 96-well plate) and then chemical samples added for 1 h before addition of activators, SEB and TSST-1 (20 ng/mL final concentration each). Cells were incubated for 90 h. Then, Alamar Blue (20 uL/well) (Invitrogen, Cat DAL1100) was added for 6 h, and the plates were read with a fluorescence microplate reader at 546/580 nm (excitation/emission). For PBMC proliferation, cells were plated and activated as above but incubated for only 16 h prior to addition of Alamar Blue. Plates were read after 6 h.
Structure (SMILES),outcome,AC50
OCC(O)CC(F)(F)C(F)(F)C(F)(F)C(F)(F)C(F)(F)C(F)(F)C(F)(F)C(F)(F)F (stereo not given),inactive,
CCOC(=O)CC(=O)C(F)(F)C(F)(F)F,inactive,
FC(F)(F)C(F)(F)C(F)(F)C(F)(F)C(F)(F)C(F)(F)C(F)(F)CCI,inactive,2.45 µM (active)
CNS(=O)(=O)C(F)(F)C(F)(F)C(F)(F)C(F)(F)C(F)(F)C(F)(F)C(F)(F)C(F)(F)F,inactive,1.99 µM (active)
CO[Si](C)(CCC(F)(F)C(F)(F)C(F)(F)C(F)(F)C(F)(F)C(F)(F)F)OC,inactive,
CCN=C1C=CC(=C(c2ccc(N(CC)CC)cc2)c2ccc(N(CC)CC)cc2)c2ccccc21,,1.52 µM (active) and 1.32 µM (active)
C=C(C)C(=O)OCC(F)(F)C(F)(F)C(F)(F)C(F)F,inactive,
CC1=CC2C3C=CC(C3)C2C1C (stereo not given),inactive,
NCC(F)(F)C(F)(F)C(F)(F)C(F)(F)C(F)(F)C(F)(F)F,inactive,
CCN(CC)c1ccc(C=O)cc1,inactive,
C=CC(=O)OCC(F)(F)C(F)(F)C(F)(F)COC(=O)C=C,,1.26 µM (active) and 1.32 µM (active)
NC(=O)C(F)(F)C(F)(F)C(F)(F)F,inactive,
O=C(O)C(F)(F)C(F)(F)C(F)(F)C(=O)O,inactive,
O=S(=O)(O)CCC(F)(F)C(F)(F)C(F)(F)C(F)(F)F,inactive,
O=C(O)C(F)(F)C(F)(F)C(F)(F)C(F)(F)C(F)(F)C(F)(F)C(F)F,inactive,8.52 µM (active)
NC(=O)C(F)(F)C(F)(F)C(F)(F)C(F)(F)C(F)(F)C(F)(F)C(F)(F)F,inactive,
Cc1ccc(S(=O)(=O)C(I)I)cc1,,2.71 µM (active)
OCCCCC(F)(F)C(F)(F)C(F)(F)C(F)(F)F,inactive,

Structure (SMILES),outcome,AC50
O=C(O)CCC(F)(F)C(F)(F)C(F)(F)C(F)(F)C(F)(F)C(F)(F)C(F)(F)F,inactive,
CN(C(=O)C(F)(F)C(F)(F)C(F)(F)F)[Si](C)(C)C,inactive,
Brc1nc2ccccc2s1,inactive,
C=CC(=O)OCC(F)(F)C(F)(F)C(F)(F)C(F)(F)C(F)(F)C(F)(F)C(F)(F)C(F)F,inactive,28.8 µM (active)
O=C(O)C(F)(F)C(F)(F)C(F)(F)OC(F)(F)F,inactive,
Nc1cc([N+](=O)[O-])cc(Cl)c1O,inactive,
O=C=Nc1cccc2c(N=C=O)cccc12,inactive,
O=C1C=CC(=O)N1c1ccc(Cc2ccc(N3C(=O)C=CC3=O)cc2)cc1,,2.58 µM (active)
FC(F)(F)C(F)(F)C(F)(F)CC1CO1 (stereo not given),inactive,12.9 µM (active)
O=S(=O)(OCC(F)(F)F)C(F)(F)C(F)(F)C(F)(F)C(F)(F)F,,15.9 µM (active) and 16.4 µM (active)
CC(C)CCCC(C)CCO (stereo not given),inactive,
CCN(CC)c1ccc2c(c1)Oc1cc(N(CC)CC)ccc1C21OC(=O)c2ccccc21,inactive,
NCC(F)(F)C(F)(F)C(F)(F)C(F)(F)C(F)(F)C(F)(F)C(F)(F)C(F)(F)F,inactive,
O=S(=O)(Cl)C(F)(F)C(F)(F)C(F)(F)C(F)(F)C(F)(F)C(F)(F)C(F)(F)C(F)(F)F,inactive,
OC(O)C(F)(F)C(F)(F)F,inactive,
NS(=O)(=O)C(F)(F)C(F)(F)C(F)(F)C(F)(F)C(F)(F)C(F)(F)F,,37.3 µM (active) and 28.8 µM (active)
C=CC(=O)OCCC(F)(F)C(F)(F)C(F)(F)C(F)(F)F,,30 µM (active) and 21.3 µM (active)
